We go through 12 compounds from PubChem BioAssay.

“And” between values parts separate entries of the source, which are not always exact repeats. Identical values can stand only once. For some assays here: Results with a measured potency or affinity are listed apart. The source made the active and inactive calls.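 How the source made its calls, unless noted: active means thallium flux through the channel raised or lowered by more than 3 SD from vehicle-only wells, actives on both sides; inactive means the rest.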

A short description of experiment [1]: blockers of polyQ-driven CASP3 activation – cell-based (AID 1583). As to conditions: polyglutamine-induced caspase-3 activation, cell assay; stronger effect = higher value;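 tested at 10 µM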.
Experiment [2] can be described thus: yeast 75Q aggregation reduction – 75Q-TubU reporter (AID 1593). As to conditions: Yeast 75Q polyglutamine aggregation reporter.
Experiment [3] in a line: restoration of touch response, mutant HTT neurons – whole organism, C. elegans mechanosensory neurons, N-terminal huntingtin (AID 1599). Conditions: C. elegans polyQ-huntingtin mechanosensory neurons, stronger effect = higher value.
The nature of experiment [4]: blockers of cytochrome c efflux from mitochondria – biochemical, purified mitochondria (AID 1603).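 Further: mouse liver mitochondria challenged with calcium chloride; signal normalized to the plate average as 100%.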 As to conditions: stronger effect = lower value.
A short description of experiment [5]: polyglutamine aggregate formation blockers (AID 1604). Conditions: polyglutamine-induced protein aggregation inhibition assay; stronger effect = higher value; tested at 2.5 µM.
A short description of experiment [6]: glutamate transport activators, MN-1 cells, MN-1 cell line (AID 1612).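 Further: tested at 1 µM final; 0% = mean of DMSO vehicle wells on each plate; positive means more glutamate uptake than control and negative means less.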 As to conditions: MN-1 motor neuron cells, stronger effect = higher value.
Experiment [7] in a line: 75Q-TubH aggregate inhibition, S. cerevisiae, yeast (AID 1616). Conditions: S. cerevisiae 75Q-TubH polyglutamine aggregation suppression; stronger effect = higher value.
Experiment [8] is described as follows: compounds altering circadian rhythm period length – cell-based, LOPAC library, luminescence reporter (AID 2774; call rule not given here;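 further: values are relative to mean of DMSO wells on each plate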). As to conditions: circadian reporter cells, at 7 µM, actives lie on both sides.
For experiment [9], the system named is Hepatitis C virus NS3 helicase. Description: blockers of NS3h binding to ssDNA – biochemical, fluorescence polarization, LOPAC1280 library, primary screen (AID 687035; in the data active means inhibition above about 37%). As to conditions: Purified HCV NS3 helicase, Cy5-dT15 ssDNA binding fluorescence polarization; stronger effect = higher value; concentration not given here. (In general: In fluorescence polarisation assays a small probe gives low polarisation when free and higher when bound to something large.)

Experiment [10] concerns Hepatitis C virus NS3 helicase. Description: blockers of NS3h binding to DNA – biochemical, fluorescence polarization, NIH Clinical Collection, primary screen (AID 743270; call rule not given here). As to conditions: NS3 helicase binding to Cy5-dT15 DNA, stronger effect = higher value, concentration not given here.
Experiment [11] has as its target Single-stranded DNA-binding protein (Escherichia coli (strain K12)) (UniProt P0AGE0). Description: SSB-ssDNA binding inhibitors – biochemical, fluorescence polarization, NIH Clinical Collection, counter-screen for HCV NS3 helicase inhibitor project (AID 743271; in the data active means inhibition above about 28%). Conditions: E. coli SSB-DNA binding, stronger effect = higher value, concentration not given here.
The nature of experiment [12]: compounds distorting NS3 helicase fluorescence signal – biochemical, NIH Clinical Collection, artefact control for HCV NS3 helicase inhibitor project (AID 743272; call rule not given here;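 further: HCV NS3 helicase with a Cy5 labelled single stranded DNA probe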). As to conditions: fluorescence interference counterscreen, HCV NS3 helicase assay; stronger effect = lower value. Background: Counterscreens check selectivity or assay interference.
For another experiment, the system named is F380Y. Description: BK channel mutant inhibitors and activators – cell-based, U2OS BacMam, thallium flux, beta subunits, selectivity assay, profiling panel (AID 1259406).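 Further: initial slope of Thallos dye fluorescence rise after thallium is added; log ratio against the mean of 0.3% DMSO vehicle wells on the same plate.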 As to conditions: U2OS BacMam BK variants, at 30 µM.
The test system of the next experiment is F380Y/beta2Delta. Described as above. As to conditions: U2OS BacMam BK variants, at 30 µM.
Experiment [13] concerns the target Calcium-activated potassium channel subunit alpha-1 (Homo sapiens) + Leucine-rich repeat-containing protein 26 (Homo sapiens) (UniProt Q12791+Q2I0M4). Described as above. As to conditions: U2OS BacMam BK variants, F380Y/Slo1WT/gamma1, at 30 µM.
The subject of another experiment is R275C. Described as above. Conditions: U2OS BacMam BK variants, at 30 µM.
In another experiment the test system is R275C/beta1. Described as above. As to conditions: U2OS BacMam BK variants, at 30 µM.
The test system of the next experiment is R275C/beta2Delta. Described as above. As to conditions: U2OS BacMam BK variants, at 30 µM.
Experiment [14] in a line: P. berghei load reduction in hepatocytes – cell-based, HepG2, luciferase luminescence, HepG2 viability, primary screen (AID 624349; in the data active means parasite load remaining mostly below about 12%, no sharp cut-off; inactive means mostly above about 10%;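 further: 100% = mean of DMSO negative control wells on the same plate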). As to conditions: P. berghei liver stage in HepG2, luciferase luminescence, concentration not given here; parasite load remaining: stronger effect = lower value; viability: measured here: HepG2 viability without parasites.

Chain of Calcium-activated potassium channel subunit alpha-1 (Homo sapiens) + Leucine-rich repeat-containing protein 26 (Homo sapiens) (Q2I0M4 whole entry, looked up, one chain of several): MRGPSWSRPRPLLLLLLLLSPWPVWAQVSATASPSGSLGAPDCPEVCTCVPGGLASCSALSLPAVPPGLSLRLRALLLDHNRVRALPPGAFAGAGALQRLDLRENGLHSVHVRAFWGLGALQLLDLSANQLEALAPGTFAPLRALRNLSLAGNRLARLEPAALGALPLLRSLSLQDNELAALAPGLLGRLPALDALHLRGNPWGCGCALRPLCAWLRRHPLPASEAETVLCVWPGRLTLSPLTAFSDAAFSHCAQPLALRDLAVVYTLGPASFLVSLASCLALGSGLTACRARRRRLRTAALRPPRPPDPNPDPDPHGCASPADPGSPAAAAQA

Take `COC(=O)C1=C(C)NC(C)=C(C(=O)OCCN(C)Cc2ccccc2)C1c1cccc([N+](=O)[O-])c1` (stereo unspecified): the inhibition (in general, the relative decrease from the control value, in per cent) in experiment [1] was 5.3%; in [9] it was 3% (inactive); in experiment [10] it was -1.36% (inactive); in experiment [11], 7.91% (inactive). The compound further displayed a score in [2] of 1.16. Further, the rescue above control in experiment [3] is 19.4. Also, the cytochrome c release ratio in experiment [4] was 1.07. In addition, in [5], the inhibition of aggregation came to 11.1%. In addition, the glutamate uptake change in experiment [6] is -14.8%. The same compound came in with an aggregation suppression score in experiment [7] of 0.61. In addition, the period change in experiment [8] is -0.09 h (inactive). For the same compound, the fluorescence ratio in experiment [12] is 0.91 (inactive). The log fold change Tl+ flux with F380Y was -0.089 (inactive); in the experiment with F380Y/beta2Delta, -0.158 (active); in experiment [13] it was -0.059 (inactive); in the experiment on R275C, -0.031 (inactive); in the experiment with R275C/beta1, -0.044 (inactive); with R275C/beta2Delta, 0.0144 (inactive).
For the compound `COCCCOc1ccnc(CS(=O)c2nc3ccccc3[nH]2)c1C` (stereo unspecified), the parasite load remaining in experiment [14] was 32% (inactive) and 56.4% (inactive). Moreover, in [14], the viability (as a rule, a read-out of living cells in per cent, often relative to untreated cells) is 108% and 71%. The values for the inhibition in [10] and in [11] were -6.33% (inactive) and 0.39% (inactive), respectively. The fluorescence ratio in [12] was 0.94 (inactive).
`CN1C(=O)CC[C@H]1c1cccnc1`: the inhibition in experiment [1] was 25.7%; in experiment [9], -2% (inactive); in [10] it was 5.15% (inactive); in [11], 6.83% (inactive). In addition, the score in experiment [2] amounted to 1.01. In addition, the rescue above control in experiment [3] was -5.98. Moreover, in experiment [4], the cytochrome c release ratio turned out to be 0.78. In addition, the inhibition of aggregation in experiment [5] stood at 72.2%. The glutamate uptake change in experiment [6] came out at 11.3%. The compound further registered an aggregation suppression score in [7] of 1.36. The period change in experiment [8] is 0.1 h (inactive). Further, the fluorescence ratio in experiment [12] is 0.91 (inactive). Further, the log fold change Tl+ flux was -0.00809 (inactive) in the experiment with F380Y; 0.00811 (inactive) with F380Y/beta2Delta; 0.0267 (inactive) in experiment [13]; -0.00497 (inactive) in the experiment on R275C; -0.0358 (inactive) with R275C/beta1; -0.0502 (inactive) in the experiment with R275C/beta2Delta.
In the case of `Oc1ccc(O)cc1`, in experiment [8], the period change was -0.06 h (inactive). Besides, in experiment [14], the parasite load remaining is 24.8% (inactive) and -0.995% (inactive); the viability is 92.7% and 79.1%. Besides, the inhibition in experiment [9] was 0% (inactive).
Regarding `COc1ccc2cc([C@H](C)C(=O)O)ccc2c1`, the inhibition in experiment [1] is -27.8%; in experiment [9], -6% (inactive). The compound further came in with a score in experiment [2] of 0.32. Also, the rescue above control in experiment [3] is -11.2. Besides, in [4], the cytochrome c release ratio came out at 0.95. The inhibition of aggregation in experiment [5] was 74%. Also, the glutamate uptake change in experiment [6] came out at 6.08%. Besides, in experiment [7], the aggregation suppression score came to 0.196. In addition, the period change in experiment [8] is -0.095 h (inactive). The log fold change Tl+ flux was 0.000985 (inactive) in the experiment on F380Y; 0.00769 (inactive) in the experiment with F380Y/beta2Delta; 0.0442 (inactive) in experiment [13]; -0.0405 (inactive) in the experiment on R275C; -0.0361 (inactive) with R275C/beta1; -0.0194 (inactive) in the experiment on R275C/beta2Delta.
Regarding `CC(C)(C)NCC(O)c1ccc(O)c(CO)c1` (stereo unspecified), the inhibition was -4.84% in [1], 0% (inactive) in [9], -1.19% (inactive) in [10] and 2.98% (inactive) in experiment [11]. In [2], this compound had a score of 1.14. Also, the rescue above control in [3] was found to be 0.08. The cytochrome c release ratio in experiment [4] is 3.64. This compound also gave an inhibition of aggregation in experiment [5] of 25%. Further, in experiment [6], the glutamate uptake change was -8.12%. The compound also gave an aggregation suppression score in experiment [7] of 0.989. The period change in [8] is -0.055 hour (inactive) and -0.15 hour (inactive). For the same compound, in experiment [12], the fluorescence ratio was 0.94 (inactive).
With `N=c1nc(N2CCCCC2)cc(N)n1O`, the inhibition was 20.6% in experiment [1], -4% (inactive) in [9], -9.55% (inactive) in experiment [10] and -5.05% (inactive) in experiment [11]. Besides, the score in experiment [2] was 1.58. Moreover, in experiment [3], the rescue above control is 3.83. The cytochrome c release ratio in [4] turned out to be 1.17. In experiment [5], this compound had an inhibition of aggregation of 22.5%. Further, the glutamate uptake change in [6] amounted to 7.03%. The compound also displayed an aggregation suppression score in experiment [7] of 1.83. Besides, in experiment [8], the period change is -0.045 h (inactive). Also, in experiment [12], the fluorescence ratio is 1.03 (inactive). Further, the log fold change Tl+ flux in the experiment on F380Y was -0.0693 (inactive); in the experiment on F380Y/beta2Delta, -0.0535 (inactive); in [13], 0.00253 (inactive); in the experiment with R275C, -0.0452 (inactive); in the experiment with R275C/beta1, -0.0046 (inactive); with R275C/beta2Delta, -0.0232 (inactive).
On to `C[C@@H](O[C@H]1OCCN(Cc2n[nH]c(=O)[nH]2)[C@H]1c1ccc(F)cc1)c1cc(C(F)(F)F)cc(C(F)(F)F)c1`, for which, in [14], the parasite load remaining is 26.3% (inactive) and the viability worked out at 67.5%.
Regarding `Clc1ccccc1CN1CCc2sccc2C1`, the log fold change Tl+ flux with F380Y was -0.26 (active); with F380Y/beta2Delta it was -0.214 (active); in [13], -0.00222 (inactive); with R275C, -0.105 (inactive); in the experiment with R275C/beta1, -0.145 (active); with R275C/beta2Delta, -0.13 (active).
On to `O=C(O)COCCN1CCN(C(c2ccccc2)c2ccc(Cl)cc2)CC1` (stereo unspecified), for which the inhibition in [9] was -1% (inactive); in experiment [10], -12.3% (inactive); in experiment [11], -1.24% (inactive). Moreover, in [12], the fluorescence ratio is 1.01 (inactive). The log fold change Tl+ flux in the experiment on F380Y is 0.0594 (inactive); with F380Y/beta2Delta, 0.0743 (active); in experiment [13], 0.0148 (inactive); in the experiment with R275C, 0.0304 (inactive); in the experiment on R275C/beta1 it was 0.109 (inactive); with R275C/beta2Delta, 0.056 (inactive).
As for `O=C(NCC1CCCCN1)c1cc(OCC(F)(F)F)ccc1OCC(F)(F)F` (stereo unspecified), the period change in [8] is 0.075 h (inactive). In addition, in experiment [14], the parasite load remaining was -2.69% (inactive) and 85.7% (inactive) and 46.8% (inactive); the viability was 26.8% and 98.2% and 100%. In addition, the inhibition in experiment [10] was -15% (inactive). Also, the inhibition in experiment [11] was 19.4% (inactive). The fluorescence ratio in experiment [12] was 0.81 (inactive).
`CC1(C)[C@H](C(=O)O)N2C(=O)C[C@H]2S1(=O)=O`: in experiment [14], the parasite load remaining is 25.7% (inactive) and the viability is 74%.
